Data reported in PubChem BioAssay AID1347426 (Functional Genomics Laboratory (NCATS/FGL), 2020).
About 1,400 (4.5%) of roughly 31,000 sequences were called active.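 The calls were made as follows: active = median seed-adjusted z-score above 1 or below -1; inactive = the rest.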 The full list was thinned out, with actives kept by preference.

test: Novel Modifiers of Survival Motor Neuron (SMN) Protein: Gene Identification via Genome-wide siRNA Screen; conditions: HEK293T SMN2-luciferase reporter, siRNA knockdown, 72 h; actives lie on both sides
Text: Spinal muscular atrophy (SMA) is the most common neuromuscular autosomal recessive disorder and one of the leading genetic causes of infant death. SMA results from mutations inducing loss of function or deletion in the survival of motor neuron-1 gene (SMN1), leading to deficiency of the survival motor neuron (SMN) protein. Although a second nearly identical gene, SMN2, is retained in humans, its expression primarily produces an aberrantly spliced isoform that is largely unstable and quickly degraded. We performed a genome-wide RNAi screen using a cell-based reporter assay to identify genes and pathways that modulate SMN protein stability. The screen identified over 200 genes that led to the greatest increase or decrease in luciferase expression.
Using HEK293T cells stably expressing a luciferase reporter that combines the promoter and splicing based cassettes in tandem with the major portion of the native SMN2 cDNA with luciferase, we performed a genome-wide RNAi screen to identify modulators of SMN protein levels. Luciferase is expressed when full-length SMN protein is generated with luminescence signal proportional to SMN protein levels. Our luciferase-based reporter assay was used to screen Ambion Silencer Select Human Druggable Genome siRNA library (10418 genes, 3 unique siRNAs per gene) using lipid-based reverse transfection.
Briefly, 1 pmol of each siRNA was spotted to a well of a 384-well plate (Corning, Corning, NY) and 20 microL of serum-free DMEM containing […] of Lipofectamine RNAiMax (Life Technologies, Carlsbad, CA) was then added to each well. Transfected cells were maintained at 37 degrees C in 5% CO2 for 72 hours, 20 microL of ONE-Glo Reagent (Promega) was added to wells for luciferase quantification. Raw luminescence reads were normalized to Ambion(R) Silencer(R) Negative Control #2 siRNA, then log10 transformed. A robust statistical measure of median absolute deviation (MAD) to standardize siRNA activities from each screen. Common Seed Analysis was used to help prioritize clean hits as opposed to those appearing to arise from seed based off-target effects. Candidate modulators were defined as the genes having a MAD score greater than 1.0 or less than -1.0.

Which median seed-adjusted z-score does the source give for AGAUCAUUGCUUUCAGUGATT against PRDX1 here?
The median seed-adjusted z-score was 0.288 (inactive).

For GCUUAUGGUUGAUCAGUUATT against RNF7, which median seed-adjusted z-score is on record?
Its median seed-adjusted z-score is -1.18 (active).

Which median seed-adjusted z-score does the source give for GGAGUUAGCACUAACAUAATT against NUP98 here?
The median seed-adjusted z-score was 0.168 (inactive).

With CCCUCCAAAUAGCAAAUGUTT against PCOLCE2 as the sequence, how does the median seed-adjusted z-score read?
The median seed-adjusted z-score was -1.15 (active).

With GAUGAUUUUUGGAGACCUATT against TRPV5 as the sequence, how does the median seed-adjusted z-score read?
The median seed-adjusted z-score was 0.0879 (inactive).

With CCUCUAACCUUAGAUGAAATT against GTF2E2 as the sequence, how does the median seed-adjusted z-score read?
The median seed-adjusted z-score was -1.32 (active).

With “GUUGCAAACUUAUCGAGGATT against CCT2” as the sequence, how does the median seed-adjusted z-score read?
Its median seed-adjusted z-score is -0.0508 (inactive).

With CGAAAUACGUGGAACUCAUTT against ACE as the sequence, how does the median seed-adjusted z-score read?
The median seed-adjusted z-score was 0.0874 (inactive).

Which median seed-adjusted z-score does the source give for GCUCCAGUCUUUUCGCAAATT against DSG4 here?
The median seed-adjusted z-score was -0.0211 (inactive).

Which median seed-adjusted z-score does the source give for GCAUCGAAUUUGCAGAACATT against PNN here?
The median seed-adjusted z-score was 1.29 (active).

Which median seed-adjusted z-score does the source give for CCAUAUGAGUCCUAUGAGATT against SMURF1 here?
Its median seed-adjusted z-score is -1.4 (active).

For GGAACUACCAUGCAGGCUATT against ATP6V0B, which median seed-adjusted z-score is on record?
Its median seed-adjusted z-score is 0 (inactive).

With GGCGAGAAGAGCAACGUAATT against DDX46 as the sequence, how does the median seed-adjusted z-score read?
Its median seed-adjusted z-score is -1.24 (active).

Which median seed-adjusted z-score does the source give for GGAGAUUGUUUCACGGAAATT against TBC1D23 here?
Its median seed-adjusted z-score is 0.0932 (inactive).

For CGAGCCACCGAGAAGAUAATT against ATAD3A, which median seed-adjusted z-score is on record?
The median seed-adjusted z-score was -0.283 (inactive).

For CUGCAGCUUUUAUCACAAATT against SLC25A33, which median seed-adjusted z-score is on record?
Its median seed-adjusted z-score is -0.0252 (inactive).

For CCACGAGAUUUCACAAACATT against PRKD3, which median seed-adjusted z-score is on record?
The median seed-adjusted z-score was -0.906 (inactive).

Which median seed-adjusted z-score does the source give for CCAUCAACAUCGCAGAUGATT against ABHD11 here?
Its median seed-adjusted z-score is -0.189 (inactive).

With UGUUGACACUUUUAUCCAATT against ANAPC11 as the sequence, how does the median seed-adjusted z-score read?
Its median seed-adjusted z-score is -0.581 (inactive).

With CAGAGACCCUUGAUAAACUTT against PIK3AP1 as the sequence, how does the median seed-adjusted z-score read?
The median seed-adjusted z-score was 0.0678 (inactive).

With AGAGCACCAGAAGACACAATT against GJC3 as the sequence, how does the median seed-adjusted z-score read?
Its median seed-adjusted z-score is -0.137 (inactive).

With AGAUCGACUUGAUCGUGCATT against CDK10 as the sequence, how does the median seed-adjusted z-score read?
The median seed-adjusted z-score was 0.327 (inactive).

With UAUGGGCUCUUGAACCAAATT against MTNR1B as the sequence, how does the median seed-adjusted z-score read?
The median seed-adjusted z-score was -0.393 (inactive).

Which median seed-adjusted z-score does the source give for GCGCGUUGGUACAAUGGAATT against GOT1 here?
The median seed-adjusted z-score was 0.0103 (inactive).

For GCUGGUUUAUUUAACUCGATT against E2F6, which median seed-adjusted z-score is on record?
The median seed-adjusted z-score was -0.299 (inactive).

With CAUUAACAUUGUUCGCAAATT against ACO2 as the sequence, how does the median seed-adjusted z-score read?
The median seed-adjusted z-score was -1.57 (active).

Which median seed-adjusted z-score does the source give for CCUCAACUCUAAAUACUCATT against ZNF716 here?
Its median seed-adjusted z-score is 0 (inactive).

Which median seed-adjusted z-score does the source give for CAAUCAUGUCGAGAAAUAATT against TGIF2LX here?
The median seed-adjusted z-score was -0.568 (inactive).

For GCAACUCCUUCCUCGCUAATT against RBM17, which median seed-adjusted z-score is on record?
Its median seed-adjusted z-score is 0 (inactive).

With UGCUCAGCAGUACAACGUATT against SYN1 as the sequence, how does the median seed-adjusted z-score read?
The median seed-adjusted z-score was -0.458 (inactive).

Which median seed-adjusted z-score does the source give for GAUAGAAGCAUGGAAUUGATT against MRS2 here?
Its median seed-adjusted z-score is 1.38 (active).

Which median seed-adjusted z-score does the source give for CGUGUCAAAUAUUGGAUUATT against KLB here?
The median seed-adjusted z-score was 0.221 (inactive).

Which median seed-adjusted z-score does the source give for GGAAAAAUCUAAGAAGCAATT against ZC3H11A here?
Its median seed-adjusted z-score is -0.137 (inactive).

With GCCUUAAAGACUUACCGAATT against USPL1 as the sequence, how does the median seed-adjusted z-score read?
Its median seed-adjusted z-score is -1.87 (active).

Which median seed-adjusted z-score does the source give for GCACGUCGAGCAAUCCAAATT against MYOD1 here?
The median seed-adjusted z-score was 0.309 (inactive).

For CCAUCUCCAGUUGUAUUUUTT against CHKA, which median seed-adjusted z-score is on record?
Its median seed-adjusted z-score is -0.558 (inactive).

Which median seed-adjusted z-score does the source give for UGCUUGGCGACUUCAGUAATT against AKR1C2 here?
Its median seed-adjusted z-score is -0.109 (inactive).

Which median seed-adjusted z-score does the source give for CAGUUGCAACUCUUCGUGATT against ALB here?
The median seed-adjusted z-score was -0.153 (inactive).

For CCCUUUUCGUGGUCUAUGATT against LCMT2, which median seed-adjusted z-score is on record?
Its median seed-adjusted z-score is -0.0205 (inactive).

For CAGUUGAUAUUCAUAAAGATT against ABI2, which median seed-adjusted z-score is on record?
Its median seed-adjusted z-score is -0.0392 (inactive).

With GGUCAUACACGGGAUCUCUTT against SLC30A2 as the sequence, how does the median seed-adjusted z-score read?
Its median seed-adjusted z-score is -0.402 (inactive).

With AGACCUUCGUGGAAAAAUATT against CDC37 as the sequence, how does the median seed-adjusted z-score read?
The median seed-adjusted z-score was 0 (inactive).

For GACAUAUAAUGACAUAGAUTT against TRAK1, which median seed-adjusted z-score is on record?
The median seed-adjusted z-score was 0.298 (inactive).

Which median seed-adjusted z-score does the source give for GGAUGAUAUCAACUGCUAUTT against ACVR2A here?
The median seed-adjusted z-score was -0.22 (inactive).

With GAUCCAGAAGGGUAGUUAUTT against SERPINB2 as the sequence, how does the median seed-adjusted z-score read?
Its median seed-adjusted z-score is -0.0739 (inactive).

With GAAGCUCUCUUGACUAUGATT against FKBP3 as the sequence, how does the median seed-adjusted z-score read?
Its median seed-adjusted z-score is -0.102 (inactive).

With GGAACGAAGAGAACUAGAATT against OFD1 as the sequence, how does the median seed-adjusted z-score read?
Its median seed-adjusted z-score is 0 (inactive).

With AACGCACUCUUCUACGUCATT against NTSR1 as the sequence, how does the median seed-adjusted z-score read?
The median seed-adjusted z-score was -1.1 (active).

With GGUAGAAUCUAGGUAUGCATT against RAD51 as the sequence, how does the median seed-adjusted z-score read?
Its median seed-adjusted z-score is 0.594 (inactive).

With CAAGUAUGAUCAGCAAUGATT against ENG as the sequence, how does the median seed-adjusted z-score read?
The median seed-adjusted z-score was -0.254 (inactive).

Which median seed-adjusted z-score does the source give for GGACCAGACAACGAACUGATT against RNF135 here?
The median seed-adjusted z-score was 0.581 (inactive).

With GAAUAAGCCGUGUACUGAUTT against CASD1 as the sequence, how does the median seed-adjusted z-score read?
The median seed-adjusted z-score was 0.202 (inactive).

With GAAGGAUGGGUGGACGUAATT against NALCN as the sequence, how does the median seed-adjusted z-score read?
Its median seed-adjusted z-score is -0.266 (inactive).

With GUCUUUCAGGUGUACCCAUTT against GATA1 as the sequence, how does the median seed-adjusted z-score read?
The median seed-adjusted z-score was 0.371 (inactive).
